Data: PubChem BioAssay (NCATS)
Records with an inconclusive call do not appear. The source made the active and inactive calls. The call rests on the fitted dose curve; in most records, active means well fitted inhibition curve with a large enough effect; inconclusive means small, poorly fitted or top-dose-only effect; inactive means no such curve, though single readings can be large or run the other way.

These molecules were tested against Retinaldehyde dehydrogenase 3 (Homo sapiens) (UniProt P47895) (assay: qHTS for Inhibitors of the Aldehyde Dehydrogenase Family (ALDH1A3) Primary screen (AID 2061315;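 further: plate controls were DMSO vehicle for no effect and reference inhibitor for full effect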)). Conditions: ALDH inhibition qHTS; series mostly up to 56 µM; activity change, negative = inhibition: at the top concentration.
`COC1C(O)C(OC2CCC3(C=O)C(CCC4C3CCC3(C)C(C5=CC(=O)OC5)CCC43O)C2)OC(C)C1OC1OC(CO)C(O)C(O)C1O` (centres undefined) was tested, and the “activity change, negative = inhibition” value was -6.62% [at 16.9 µM] (inactive). With `O=C(Nc1nnc(-c2cccs2)o1)c1ccc(Cl)cc1` the “activity change, negative = inhibition” value was 26.3% (inactive). `Oc1ccc2c3c1O[C@H]1c4[nH]c5c(N=C=S)cccc5c4C[C@@]4(O)[C@@H](C2)N(CC2CC2)CC[C@]314` was tested, and the “activity change, negative = inhibition” value was 2.51% (inactive). In the case of `COc1cccc(CNc2ccc(S(=O)(=O)Nc3ccc4ccccc4c3)cc2)c1O`, the “activity change, negative = inhibition” value was -0.664% (inactive). `Cn1cc(P(=S)(c2ccccc2)c2ccccc2)c2ccccc21` was tested, and the “activity change, negative = inhibition” value was 4.07% (inactive). For `Cc1cccc(-n2cnc3cc(C(=O)N4CCCC(C)C4)ccc32)c1` (centres undefined), the “activity change, negative = inhibition” value was 7.18% (inactive). `C[C@]12CC[C@H](O)C[C@H]1CC[C@@H]1[C@@H]2[C@H](O)C(=O)[C@]2(C)[C@@H](c3ccc(=O)oc3)CC[C@]12O` was tested, and the “activity change, negative = inhibition” value was 4.99% (inactive). In the case of `CCOc1ccc(CCNC(=O)c2cc3ccccc3n2Cc2ccccn2)cc1OCC`, the “activity change, negative = inhibition” value was -16.7% (inactive). In the case of `Cc1ccccc1C(=O)N1CCc2cc(N3CCC(NC(=O)Cc4ccccc4)C3)ccc21` (centres undefined), the “activity change, negative = inhibition” value was -4.43% (inactive). For `CC[C@H](C)[C@H](NC(=O)[C@H]1CCCCN1C)C(=O)N(COC(=O)CC(C)C)[C@H](C[C@@H](OC(C)=O)c1nc(C(=O)N[C@@H](Cc2ccc(O)cc2)C[C@H](C)C(=O)O)cs1)C(C)C`, the activity change, negative = inhibition was 6.02% [at 1.12 µM] (inactive). For `CCOc1ccc(CCNC(=O)c2cc3ncccc3n2Cc2cccc(C)c2)cc1OCC`, the “activity change, negative = inhibition” value was 21.5% (inactive). `N#Cc1ccc(NC(=O)Nc2nnc(-c3ccncc3)s2)cc1Cl` was tested, and the “activity change, negative = inhibition” value was 6.71% (inactive). For `O=S(=O)(Nc1cccc2ccncc12)c1ccc(NCc2cccc(Cl)c2O)cc1`, the “activity change, negative = inhibition” value was -5.23% (inactive). For `Oc1ccc2c(c1)C13CCCC[C@H]1[C@@H](C2)N(CC1CCC1)CC3`, the “activity change, negative = inhibition” value was -2.2% (inactive). In the case of `Cc1cc(-c2nnc3n2CCCCC3)c(C)n1-c1ccc(C(C)(C)C)cc1`, the “activity change, negative = inhibition” value was 7.56% (inactive). In the case of `C[C@]12CC[C@@H](O)C[C@@H]1CC[C@@H]1[C@@H]2CC[C@]2(C)C(=O)[C@@H](Br)C[C@@H]12`, the “activity change, negative = inhibition” value was 1.58% (inactive). With `Cn1cc(Cl)c(C2N=C(Nc3nc4ccccc4o3)NC3=C2C(=O)CCC3)n1` (centres undefined) the “activity change, negative = inhibition” value was -2.86% (inactive). With `Cc1sc2c(c1C)C(c1ccc(Cl)cc1)=N[C@@H](CC(=O)Nc1ccc(O)cc1)c1nnc(C)n1-2` the “activity change, negative = inhibition” value was -14% [at 16.9 µM] (inactive). `CN1C(=O)c2ccccc2NC(=O)C1Cc1ccccc1` (centres undefined) was tested, and the “activity change, negative = inhibition” value was 0.548% (inactive). `Cc1ccc2nc(NC3=NC(c4[nH]ncc4Cl)C4=C(CCCC4=O)N3)oc2c1` (centres undefined) was tested, and the “activity change, negative = inhibition” value was -20.2% (inactive). With `C[C@]12CC[C@H](O)C[C@H]1CC[C@@H]1[C@@H]2[C@H](O)C[C@]2(C)[C@@H](c3ccc(=O)oc3)CC[C@]12O` the “activity change, negative = inhibition” value was -3.76% (inactive). With `CC(=O)Nc1ncc(S(=O)(=O)N2CCOCC2)s1` the “activity change, negative = inhibition” value was -1.96% (inactive). `C[C@H]1CC[C@@H]2[C@@H](C)[C@H]3[C@H](C[C@H]4[C@@H]5CC=C6CC(O[C@@H]7O[C@H](CO)[C@@H](O)[C@H](O[C@@H]8O[C@H](CO)[C@@H](O)[C@H](O)[C@H]8O)[C@@H]7O[C@@H]7O[C@@H](C)[C@H](O)[C@@H](O)[C@H]7O)CC[C@]6(C)[C@H]5CC[C@]34C)N2C1` (some centres undefined) was tested, and the “activity change, negative = inhibition” value was 12.3% [at 16.9 µM] (inactive). With `CO[C@H]1C[C@H](O[C@H]2CC[C@]3(CO)[C@H]4CC[C@]5(C)[C@@H](C6=CC(=O)OC6)CC[C@]5(O)[C@@H]4CC[C@]3(O)C2)O[C@H](C)[C@H]1O` the “activity change, negative = inhibition” value was 9.32% [at 28 µM] (inactive). `C/C=C1/CN2CC[C@]34C(=Nc5ccccc53)[C@@H]2C[C@@H]1[C@H]4C(=O)OC` was tested, and the “activity change, negative = inhibition” value was 10.9% (inactive). For `C[n+]1cc(P(=S)(c2ccccc2)c2ccccc2)n2ccccc21`, the “activity change, negative = inhibition” value was -6.64% (inactive). For `COC(=O)c1nc(-c2cccc3ccccc23)oc1OC`, the “activity change, negative = inhibition” value was -15.6% (inactive). With `Cc1cc(-c2nnc3n2CCCCC3)c(C)n1-c1ccc(Cl)cc1` the “activity change, negative = inhibition” value was -6.52% (inactive). With `C=C[C@H]1[C@H](O[C@@H]2O[C@H](CO)[C@@H](O)[C@H](O)[C@H]2O)OC=C2C(=O)OCC[C@H]21` the “activity change, negative = inhibition” value was -8.21% (inactive). For `CC(=O)OC[C@]12C[C@H](OC(=O)CC(C)C)C(C)=C[C@H]1O[C@@H]1[C@H](O)[C@@H](O)[C@@]2(C)[C@]12CO2`, the “activity change, negative = inhibition” value was 6.21% [at 28 µM] (inactive). `Cc1cc(-c2nnc3n2CCCCC3)c(C)n1-c1cccnc1` was tested, and the “activity change, negative = inhibition” value was 1.96% (inactive). `CCc1nn2c(=O)cc(N3CCN(C)CC3)nc2s1` was tested, and the “activity change, negative = inhibition” value was -4.49% (inactive). `CC(=O)O[C@H]1C[C@]2(O)[C@@H]3CC[C@@H]4C[C@@H](O)CC[C@]4(C)[C@H]3CC[C@]2(C)[C@H]1c1ccc(=O)oc1` was tested, and the “activity change, negative = inhibition” value was 0% (inactive). `C[C@H]1O[C@@H](O[C@H]2CC[C@]3(C=O)C4CC[C@]5(C)[C@@H](C6=CC(=O)OC6)CC[C@]5(O)[C@@H]4CC[C@]3(O)C2)C[C@@H](O)[C@@H]1O` (some centres undefined) was tested, and the “activity change, negative = inhibition” value was 10.5% [at 28 µM] (inactive).
